Bioassay records: PubChem, National Center for Advancing Translational Sciences (NCATS)
The entries come from a sample that favours hits as a whole.
FLuc inh: firefly luciferase inhibition; P08659; purified firefly luciferase, luminescence, 8 min; Potency, µM (series often up to 57.1 µM), for inactives: top-dose activity change, negative = inhibition, usual class: inhibitors; 72,000 tested, 2.2% active; note: potency is the fitted concentration of half-maximal effect; % is set by controls: 0 for no effect and ±100 for the full control effect; nearly all actives have a fitted effect of over 40% in size
Target sequence (P08659 whole entry, looked up): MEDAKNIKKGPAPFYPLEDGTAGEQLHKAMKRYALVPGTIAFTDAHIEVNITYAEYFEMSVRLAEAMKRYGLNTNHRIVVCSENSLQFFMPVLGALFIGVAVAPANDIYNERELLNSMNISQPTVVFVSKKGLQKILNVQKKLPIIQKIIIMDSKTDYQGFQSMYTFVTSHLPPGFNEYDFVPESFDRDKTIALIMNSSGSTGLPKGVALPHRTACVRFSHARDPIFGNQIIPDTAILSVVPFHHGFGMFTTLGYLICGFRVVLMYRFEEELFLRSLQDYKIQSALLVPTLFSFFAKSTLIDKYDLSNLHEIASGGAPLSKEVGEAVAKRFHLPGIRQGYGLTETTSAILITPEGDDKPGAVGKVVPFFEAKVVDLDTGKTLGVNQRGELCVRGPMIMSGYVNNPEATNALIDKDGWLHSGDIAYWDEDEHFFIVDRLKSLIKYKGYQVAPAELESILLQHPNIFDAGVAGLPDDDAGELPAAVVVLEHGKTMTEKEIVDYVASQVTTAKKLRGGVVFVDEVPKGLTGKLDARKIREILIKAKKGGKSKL
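qHTS concentration-response profiling: light output of P. pyralis luciferase with luciferin and 10 uM ATP, imidazole buffer pH 7.2. Read by luminescence after 8-min room-temperature incubation.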
Peg3 imprint: inducers of genomic imprint erasure in mouse ES cells; mouse ES Peg3-LacZ reporter, beta-gal luminescence, 40 h; Potency, µM (top dose mostly 60.7 µM), without a hit: at the top dose activity change, positive = activation, hits mostly activators; 110,000 tested, 0.02% active; AID 1948; note: potency is the fitted concentration of half-maximal effect
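Each well holds 300 Peg3LacZ-Neo (maternal) female ES cells incubated 40 h at 37C, 5% CO2. LacZ is measured by BetaGlo luminescence, with AC50 and maximum efficacy derived from dose-response curves.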
IMPase inh: membrane-permeable compound that blocks inositol monophosphatase | P97697 | CHO-M1 cells, IP1 accumulation, HTRF TR-FRET ratio | inhibition (IP1 accumulation), % at 46.1 µM | 120,000 tested, under 10 active | AID 901; active = well fitted curve in the direction sought with a large enough effect in the signal ratio, not every such curve was filed as active; inconclusive = small, poorly fitted or top-dose-only effect, or a change in a side signal; inactive = no such curve, though single readings can be large or run the other way; the % refers to the signal ratio;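 note: cells stimulated with carbachol in lithium chloride buffer; plate controls were DMSO basal wells for no effect and reference inhibitor wells for full effect; higher means more IMPase inhibition seen as more IP1 and lower FRET ratio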
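In this qHTS, compounds (final up to 46 uM) act on CHO-M1 cells that are then activated through the M1 receptor with carbachol, in pH 7.4 buffer containing 50 mM LiCl, for 30 min. IP1 accumulation is quantified by the IP-One immunoassay.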
p53ts 39C tox: p53ts cell cytotoxicity, nonpermissive temperature. H1299-p53A138V viability at 39C, ATP luminescence, 24 h. Potency, µM (doses to about 46.1 µM), inactives show top-dose activity change, negative = cell killing, actives largely listed as cytotoxic. AID 902. 130,000 tested, 1.5% active; note: potency is the fitted concentration of half-maximal effect; % is set by controls: 0 for no effect and ±100 for the full control effect; nearly all actives have a fitted effect of over 55% in size
IkB sig inh: inhibitors of IkB signaling in ABC-DLBCL cells; ABC-DLBCL IkBa-CBG/CBR dual luciferase ratio, 4 h; response scale: scaled: untreated 0%, proteasome inhibitor 100%; Potency, µM (top dose mostly 57.1 µM), for the others: at the top dose IkBa stabilization activation; 110,000 tested, 0.04% active; AID 445; active = well fitted curve in the direction sought with a large enough effect in the signal ratio, not every such curve was filed as active; inconclusive = small, poorly fitted or top-dose-only effect, or a change in a side signal; the % refers to the signal ratio;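 note: potency is the fitted concentration of half-maximal effect; the direction sought is a rising ratio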
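In this assay, an IκBα–CBG68 fusion accumulates when IKK-driven degradation is blocked; native CBR normalizes for cell number. OCI-Ly3 cells were treated 4 h with compound and doxycycline, then green and red light read after Chroma-Glo addition.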
p53ts 32C tox: cytotoxicity in p53ts cells at permissive temperature; H1299-p53A138V at 32C, ATP luminescence viability, 24 h; Potency, µM (doses to about 46.1 µM), without a hit: top-dose activity change, negative = cytotoxicity, actives largely listed as cytotoxic; 130,000 tested, 0.93% active; AID 924;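 note: potency is the fitted concentration of half-maximal effect; 0% = DMSO and -100% = full killing by reference compound; nearly all actives have a fitted effect of over 55% in size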
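Viability by ATPlite luminescence after 24 h compound treatment (up to 46 uM) at the permissive 32C. Cells are H1299 carrying p53 A138V. Scale runs from DMSO basal to 100 uM tamoxifen as full kill; AC50 from Hill fits.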
Numbers without * were called inactive; ? = inconclusive; . = no result given; ! = not active in a repeat; [ ] = another dose, or the depositor's remark. Unless noted, calls come from the whole dose curve; as a rule, active = well fitted curve in the direction sought with a large enough effect; inconclusive = small, poorly fitted or top-dose-only effect, or another doubt; inactive = no such curve, though single readings can be large; an effect the other way counts as inactive or inconclusive.

SMILES | FLuc inh | Peg3 imprint | IMPase inh | p53ts 39C tox | IkB sig inh | p53ts 32C tox
Cc1ccc(-c2cc(-c3ccccc3[N+](=O)[O-])[nH]n2)c(O)c1 | . | . | 3 | . | . | .
CCOc1ccc2nc(N3CCC(C(=O)N4CCN(C(=O)c5ccco5)CC4)CC3)sc2c1 | 7.9µM* | -16% | 7 | ? | ? | ?
Cc1ccc(/C=C/C(=O)Nc2ccccc2C(N)=O)o1 | . | -42%[10.9 µM] | ? | 5µM* | ? | 7.9µM*
Cc1ccc(Nc2ncnc3c2nc2n3CCCC2)c(Br)c1 | . | . | . | . | . | 10µM*
Cc1ccc(C(C)C)c(OCC(=O)Nc2ccc(O)c(-c3nc4cc(Cl)ccc4o3)c2)c1 | . | -12%[10.9 µM] | -7 | 5% | -1% | 2%
O=C(Nc1ccccc1C(=O)NCc1ccco1)c1ccccc1 | 0% | -15% | 15 | -3% | 1% | 7%
CCOC(=O)c1cc(-c2ccc(C)cc2)n(CC(=O)Nc2ccc(OC)c(Cl)c2)c1C | . | -32%[10.9 µM] | . | 7.9µM* | -1% | ?
C[C@@H](Cc1ccccc1)Nc1ncnc2c1ncn2[C@@H]1O[C@@H](CO)[C@H](O)[C@@H]1O | -2% | . | 0 | 14% | ? | 41%
CCOc1ccc(OCc2cccc(C(=O)N3CCOCC3)c2)cc1 | 5µM* | -99% | -5 | 13µM* | ? | 10µM*
Cc1nc(N)sc1-c1csc(N(C)c2ccc(O)cc2)n1 | 13µM* | -27% | 8 | -23% | 13% | -21%
CCOC(=O)CSc1nc(-c2ccc3c(c2)OCO3)ccc1C#N | 4µM* | . | ? | . | . | .
C=C1C(=O)C=C2CN(C(=O)c3ccccc3)[C@@](Cc3ccc(OC)cc3)(C(=O)OC)[C@@H]12 | . | 0% | . | 20µM* | . | 3.2µM*
C[N+](C)(N)Cc1csc(-c2ccc(Cl)cc2)n1 | 5%[11.4 µM] | -1%[10.9 µM] | . | -1%[9.22 µM] | 1%[11.4 µM] | -3%[9.22 µM]
COc1ccc(O[C@H]2C=C[C@@H](c3ccccc3)O[C@H]2COC(=O)CC/C(C)=N\O[C@@H](C)c2cn([C@H]3COC[C@H]3O)nn2)cc1 | 0%[11.4 µM] | . | . | 6%[9.22 µM] | . | 11%[9.22 µM]
Cc1ccc(-c2nc3n(n2)C(c2ccccc2C)C=C(c2ccc(Cl)cc2)N3)cc1 (stereo unspecified) | . | 1%[10.9 µM] | . | -7% | ? | 4%
O=C(NCc1cccc(Cl)c1)c1ccc(NC(=O)N2CC3CCCN3c3ccccc32)cc1 (stereo unspecified) | . | -7%[10.9 µM] | . | 5% | ? | -2%
O=C(Nc1ccccn1)c1ccc(NC(=O)c2ccco2)cc1 | 25µM* | -75% | -9 | ? | ? | ?
Cc1oc(-c2ccc3c(c2)OCCO3)cc1C(=O)NC(CCC(=O)O)C(=O)O (stereo unspecified) | 2% | -12% | -6 | -2% | ? | 3%
CCc1nn(CC(=O)NCc2ccc(C)cc2)c(=O)c2cc3occc3n12 | . | -4%[10.9 µM] | . | 0% | 1% | 1%
O=C(NCc1cccnc1)C1CCN(Cc2cc3ccccc3n2Cc2cccc(Cl)c2)CC1 | . | -4%[10.9 µM] | . | 13µM* | ? | 21%
CCCN1CCN(CCCNC(=O)c2ccc3c(c2)sc2nc(-c4ccc(OCC)cc4)cn23)CC1 | . | -30%[10.9 µM] | . | 13µM* | ? | ?
CCOc1ccccc1NC(=O)c1cc2ccc3cccnc3c2[nH]1 | . | 11%[10.9 µM] | . | ? | 3% | -13%
CSC(N)=NCCC[C@@H](N)C(=O)O | -1% | . | 12 | 5% | 1% | 1%
O=C(CSc1nc2c(oc3ccccc32)c(=O)[nH]1)Nc1cccc(Cl)c1 | . | 13%[10.9 µM] | . | 7.9µM* | ? | 10µM*
Cc1ccc(C)c(-n2c(Cc3cc(=O)[nH]c(=O)[nH]3)nnc2SCC(=O)NCc2ccco2)c1 | 1% | -7% | . | -5% | 0% | -11%
CN1CCN(Cc2c(O)ccc3occ(C(=O)c4ccccc4)c23)CC1 | 1% | -6% | 7 | 1% | 0% | 1%
c1ccc(-c2cn3c4c(sc3n2)CCCC4)cc1 | 0.4µM* | -88% | 8 | 0.63µM* | ? | 1µM*
